# Experimental data from PubChem BioAssay AID1159580 (chemical genetic matrix, 2015).
# Several values for one entry are separate records, joined by “and”; a condition that tells them apart may be missing. Equal values may be shown once. Out of some 5,500 compounds screened, about 2,000 (36%) were called active. Inconclusive results (about 18%) are left out. Cut-off read from the data, not from the text of the source: active = normalized growth mostly below about 0.91 (no sharp cut-off); inconclusive = no clear call, values can overlap the other calls; inactive = mostly above about 0.92. Some of the results follow.
# Assay: chemical genetic growth profiling, strain panel (AID 1159580);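 note: tested at 20 µM; growth read once vehicle control cultures reached saturation at 30 °C; 1 = growth at the plate median or of vehicle wells; lower values mean less growth of the strain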
# Settings: S. cerevisiae deletion strains, growth OD
structure (smiles),measurement,setting,value
O=C(O)CCCOc1ccc(Cl)cc1Cl,normalized growth,"locus YAL013W, strain DEP1, stronger effect = lower value",0.993 (inactive)
same,normalized growth,"locus YAL021C, strain ccr4, stronger effect = lower value",0.941 (inactive)
same,normalized growth,"locus YAL026C, strain drs2, stronger effect = lower value",0.931 (inactive)
same,normalized growth,"locus YAL030W, strain snc1, stronger effect = lower value",0.944 (inactive)
same,normalized growth,"locus YBL061C, strain skt5, stronger effect = lower value",0.948 (inactive)
same,normalized growth,"locus YBR009C, strain hhf1, stronger effect = lower value",0.951 (inactive)
same,normalized growth,"locus YBR021W, strain FUR4, stronger effect = lower value",0.97 (inactive)
same,normalized growth,"locus YBR023C, strain chs3, stronger effect = lower value",0.954 (inactive)
same,normalized growth,"locus YBR171W, strain sec66, stronger effect = lower value",0.888 (active)
same,normalized growth,"locus YBR229C, strain ROT2, stronger effect = lower value",1.01 (inactive)
same,normalized growth,"locus YBR231C, strain swc5, stronger effect = lower value",0.962 (inactive)
same,normalized growth,"locus YBR279W, strain paf1, stronger effect = lower value",0.962 (inactive)
same,normalized growth,"locus YCL011C, strain gbp2, stronger effect = lower value",0.957 (inactive)
same,normalized growth,"locus YCL016C, strain dcc1, stronger effect = lower value",0.958 (inactive)
same,normalized growth,"locus YCL029C, strain bik1, stronger effect = lower value",1 (inactive)
same,normalized growth,"locus YCL061C, strain MRC1, stronger effect = lower value",0.938 (inactive)
same,normalized growth,"locus YCL069W, strain vba3, stronger effect = lower value",0.944 (inactive)
same,normalized growth,"locus YCR088W, strain abp1, stronger effect = lower value",0.929 (inactive)
same,normalized growth,"locus YDL005C, strain med2, stronger effect = lower value",0.946 (inactive)
same,normalized growth,"locus YDL035C, strain GPR1, stronger effect = lower value",1.01 (inactive)
same,normalized growth,"locus YDL040C, strain nat1, stronger effect = lower value",0.961 (inactive)
same,normalized growth,"locus YDL074C, strain BRE1, stronger effect = lower value",1 (inactive)
same,normalized growth,"locus YDL101C, strain DUN1, stronger effect = lower value",1.01 (inactive)
same,normalized growth,"locus YDL134C, strain PPH21, stronger effect = lower value",0.999 (inactive)
same,normalized growth,"locus YDL185W, strain tfp1, stronger effect = lower value",0.986 (inactive)
same,normalized growth,"locus YDL192W, strain arf1, stronger effect = lower value",1.02 (inactive)
same,normalized growth,"locus YDR001C, strain nth1, stronger effect = lower value",0.942 (inactive)
same,normalized growth,"locus YDR069C, strain doa4, stronger effect = lower value",0.955 (inactive)
same,normalized growth,"locus YDR101C, strain arx1, stronger effect = lower value",1.01 (inactive)
same,normalized growth,"locus YDR137W, strain rgp1, stronger effect = lower value",0.817 (active)
same,normalized growth,"locus YDR150W, strain NUM1, stronger effect = lower value",0.994 (inactive)
same,normalized growth,"locus YDR159W, strain sac3, stronger effect = lower value",0.902 (inactive)
same,normalized growth,"locus YDR162C, strain NBP2, stronger effect = lower value",0.99 (inactive)
same,normalized growth,"locus YDR195W, strain ref2",0.955 (inactive)
same,normalized growth,"locus YDR297W, strain sur2, stronger effect = lower value",0.962 (inactive)
same,normalized growth,"locus YDR318W, strain mcm21, stronger effect = lower value",1.01 (inactive)
same,normalized growth,"locus YDR334W, strain swr1, stronger effect = lower value",0.945 (inactive)
same,normalized growth,"locus YDR335W, strain msn5, stronger effect = lower value",0.943 (inactive)
same,normalized growth,"locus YDR388W, stronger effect = lower value",1.01 (inactive)
same,normalized growth,"locus YDR392W, strain spt3, stronger effect = lower value",0.893 (inactive)
same,normalized growth,"locus YDR502C, strain sam2, stronger effect = lower value",1.01 (inactive)
same,normalized growth,"locus YEL003W, strain gim4, stronger effect = lower value",0.963 (inactive)
same,normalized growth,"locus YEL037C, strain rad23, stronger effect = lower value",0.954 (inactive)
same,normalized growth,"locus YEL061C, strain CIN8 (second series), stronger effect = lower value",0.929 (inactive)
same,normalized growth,"locus YEL061C, strain CIN8, stronger effect = lower value",0.998 (inactive)
same,normalized growth,"locus YER015W, strain faa2, stronger effect = lower value",0.969 (inactive)
same,normalized growth,"locus YER016W, strain bim1, stronger effect = lower value",0.962 (inactive)
same,normalized growth,"locus YER110C, stronger effect = lower value",1.01 (inactive)
same,normalized growth,"locus YER111C, strain swi4, stronger effect = lower value",0.944 (inactive)
same,normalized growth,"locus YER155C, strain BEM2 (second series), stronger effect = lower value",0.887 (inactive)
same,normalized growth,"locus YER155C, strain BEM2, stronger effect = lower value",0.98 (inactive)
same,normalized growth,"locus YER167W, strain BCK2, stronger effect = lower value",0.991 (inactive)
same,normalized growth,"locus YFR010W, strain ubp6, stronger effect = lower value",0.951 (inactive)
same,normalized growth,"locus YGL078C, strain dbp3, stronger effect = lower value",1.01 (inactive)
same,normalized growth,"locus YGL086W, strain mad1, stronger effect = lower value",0.99 (inactive)
same,normalized growth,"locus YGL167C, strain pmr1, stronger effect = lower value",0.929 (inactive)
same,normalized growth,"locus YGL173C, strain kem1, stronger effect = lower value",0.952 (inactive)
same,normalized growth,"locus YGL227W, strain vid30, stronger effect = lower value",0.93 (inactive)
same,normalized growth,"locus YGL240W, strain doc1, stronger effect = lower value",0.912 (inactive)
same,normalized growth,"locus YGL248W, strain PDE1, stronger effect = lower value",1.01 (inactive)
same,normalized growth,"locus YGL253W, strain hxk2, stronger effect = lower value",0.939 (inactive)
same,normalized growth,"locus YGR078C, strain PAC10, stronger effect = lower value",1.01 (inactive)
same,normalized growth,"locus YGR135W, strain pre9, stronger effect = lower value",1.01 (inactive)
same,normalized growth,"locus YGR229C, strain SMI1, stronger effect = lower value",1.03 (inactive)
same,normalized growth,"locus YGR252W, strain gcn5, stronger effect = lower value",0.982 (inactive)
same,normalized growth,"locus YHR013C, strain ard1, stronger effect = lower value",0.93 (inactive)
same,normalized growth,"locus YHR027C, strain rpn1, stronger effect = lower value",0.938 (inactive)
same,normalized growth,"locus YHR030C, strain SLT2, stronger effect = lower value",0.999 (inactive) and 0.829 (active)
same,normalized growth,"locus YHR079C, strain IRE1 (second series), stronger effect = lower value",1.01 (inactive)
same,normalized growth,"locus YHR079C, strain IRE1, stronger effect = lower value",0.757 (active)
same,normalized growth,"locus YHR094C, strain hxt1, stronger effect = lower value",1.01 (inactive)
same,normalized growth,"locus YHR129C, strain ARP1, stronger effect = lower value",0.993 (inactive)
same,normalized growth,"locus YHR142W, strain chs7, stronger effect = lower value",0.939 (inactive)
same,normalized growth,"locus YHR200W, strain rpn10, stronger effect = lower value",1 (inactive)
same,normalized growth,"locus YIL066C, strain RNR3, stronger effect = lower value",1.01 (inactive)
same,normalized growth,"locus YIL073C, strain SPO22, stronger effect = lower value",1.1 (inactive)
same,normalized growth,"locus YIL125W, strain kgd1, stronger effect = lower value",0.991 (inactive)
same,normalized growth,"locus YIR030C, strain dcg1, stronger effect = lower value",1.01 (inactive)
same,normalized growth,"locus YJL092W, strain hpr5, stronger effect = lower value",0.94 (inactive)
same,normalized growth,"locus YJL095W, strain BCK1 (second series), stronger effect = lower value",0.95 (inactive)
same,normalized growth,"locus YJL095W, strain BCK1, stronger effect = lower value",1.01 (inactive) and 0.838 (active)
same,normalized growth,"locus YJL115W, strain asf1, stronger effect = lower value",0.922 (inactive)
same,normalized growth,"locus YJL129C, strain trk1, stronger effect = lower value",0.847 (active)
same,normalized growth,"locus YJL134W, strain LCB3, stronger effect = lower value",0.998 (inactive)
same,normalized growth,"locus YJL154C, strain vps35, stronger effect = lower value",0.948 (inactive)
same,normalized growth,"locus YJL164C, strain tpk1, stronger effect = lower value",0.961 (inactive)
same,normalized growth,"locus YJL166W, strain qcr8, stronger effect = lower value",0.942 (inactive)
same,normalized growth,"locus YJL168C, strain set2, stronger effect = lower value",1.01 (inactive)
same,normalized growth,"locus YJL187C, strain SWE1 (second series), stronger effect = lower value",0.999 (inactive)
same,normalized growth,"locus YJL187C, strain SWE1, stronger effect = lower value",0.947 (inactive)
same,normalized growth,"locus YJR043C, strain POL32, stronger effect = lower value",0.997 (inactive)
same,normalized growth,"locus YJR066W, strain TOR1, stronger effect = lower value",0.779 (active)
